Rows were chosen to be rich in hits. Some 10% of all compounds tested hit in one or more screens of this group.
hNpr1 antagonist – Natriuretic polypeptide receptor (hNpr1) antagonism - Primary qHTS | HEK293 hNpr1 GloSensor cGMP, ANP-stimulated luminescence | Potency, µM (series often up to 46.3 µM), usual class: inhibitors | actives 1.6% (n = 76,000); calls by dose curve; also: nearly all actives have a fitted effect of over 60% in size
Target sequence (P16066 whole entry, looked up): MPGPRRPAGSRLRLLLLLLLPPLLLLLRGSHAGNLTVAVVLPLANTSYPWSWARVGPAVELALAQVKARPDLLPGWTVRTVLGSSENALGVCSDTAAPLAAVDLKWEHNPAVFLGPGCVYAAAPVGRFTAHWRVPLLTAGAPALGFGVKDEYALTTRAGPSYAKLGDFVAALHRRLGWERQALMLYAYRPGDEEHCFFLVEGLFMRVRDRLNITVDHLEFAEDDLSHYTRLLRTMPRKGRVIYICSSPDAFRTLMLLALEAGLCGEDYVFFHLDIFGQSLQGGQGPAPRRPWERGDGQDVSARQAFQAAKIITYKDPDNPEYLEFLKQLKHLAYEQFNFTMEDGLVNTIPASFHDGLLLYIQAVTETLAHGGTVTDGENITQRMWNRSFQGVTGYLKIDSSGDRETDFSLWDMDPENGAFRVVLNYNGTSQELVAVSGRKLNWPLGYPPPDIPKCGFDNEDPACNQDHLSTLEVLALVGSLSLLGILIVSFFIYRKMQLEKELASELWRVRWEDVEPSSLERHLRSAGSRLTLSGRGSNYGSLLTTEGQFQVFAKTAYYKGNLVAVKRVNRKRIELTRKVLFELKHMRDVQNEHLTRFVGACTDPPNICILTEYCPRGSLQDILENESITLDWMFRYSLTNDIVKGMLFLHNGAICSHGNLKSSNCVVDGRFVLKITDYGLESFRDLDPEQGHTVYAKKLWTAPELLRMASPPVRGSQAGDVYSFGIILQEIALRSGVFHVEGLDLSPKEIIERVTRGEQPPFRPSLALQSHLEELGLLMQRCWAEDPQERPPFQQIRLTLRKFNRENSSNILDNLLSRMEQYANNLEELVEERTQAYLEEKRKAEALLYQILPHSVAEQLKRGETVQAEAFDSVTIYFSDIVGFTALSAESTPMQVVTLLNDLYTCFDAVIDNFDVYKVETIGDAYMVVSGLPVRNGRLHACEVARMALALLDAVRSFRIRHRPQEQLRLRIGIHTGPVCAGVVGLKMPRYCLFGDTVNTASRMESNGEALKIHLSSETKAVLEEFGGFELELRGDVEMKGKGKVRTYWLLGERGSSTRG
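Compound pre-incubated 30 min at room temperature on GloSensor-loaded HEK293 cells stably carrying hNpr1 and the pGS-40F cGMP biosensor. Stimulation uses hNppA at 0.1 nM final; luminescence is taken at baseline and 20 min post-agonist.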
GPT2 inhibitor – Primary qHTS assay for inhibitors of Glutamate pyruvate transaminase 2 (GPT2). Alanine aminotransferase 2 (Homo sapiens), Q8TD30. actives 0.25% (n = 100,000). AID 1671188, 2021. Potency, µM (titrated, usually from 57.7 µM), hits mostly inhibitors. Recombinant GPT2, coupled pyruvate oxidase/HRP Amplex Red fluorescence; also: nearly all actives have a fitted effect of over 60% in size
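Inhibition is scored from Amplex Red fluorescence generated when pyruvate oxidase and HRP act on pyruvate released by GPT2. Reactions contain 10ng/uL enzyme, 250uM a-KG and 2mM L-alanine and run 30 min at room temperature.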
HEK cytotox – Cytotoxic Profiling in HEK 293 Cell Line of Diverse Libraries Using Quantitative High-Throughput Screening; HEK 293 viability, ATP luminescence (CellTiter-Glo), 48-72 h; Potency, µM (top dose mostly 115 µM), most hits filed as inhibitors; actives 6.6% (n = 94,000); also: nearly all actives have a fitted effect of over 60% in size
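250 HEK 293 cells/well; compound by pintool; incubated 48 or 72 hr at 37 degree Celsius; CellTiter-Glo added, 10 min RT, luminescence imaged.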
Luciferase inh – Firefly luciferase inhibition profiling of diverse chemical library using quantitative high-throughput screening | Luciferin 4-monooxygenase (Photinus pyralis), P08659 | purified P. pyralis luciferase, luminescence, biochemical | Potency, µM (series often up to 115 µM), actives largely listed as inhibitors | actives 2.5% (n = 76,000); also: nearly all actives have a fitted effect of over 65% in size
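Biochemical qHTS: compound (6-point titration) added to 10uM D-luciferin plus 10uM ATP in Tris acetate pH 7.5 buffer with Mg, Tween-20 and BSA, then purified enzyme at 10nM; light output imaged.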
NIH3T3 tox – Cytotoxic Profiling in NIH 3T3 Cell Line of Diverse Libraries Using Quantitative High-Throughput Screening. NIH 3T3 viability, CellTiter-Glo ATP luminescence, 48-72 h. Potency, µM (highest dose often 96.7 µM), hits mostly inhibitors. actives 4.3% (n = 94,000). AID 1345082, 2018; also: nearly all actives have a fitted effect of over 55% in size
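Mouse fibroblast NIH 3T3 cells, 400 per well, received compound via pintool and were incubated for 48 or 72 hr prior to CellTiter-Glo ATP luminescence measurement.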
Of the large screens only hits and unclear results are named; the others gave an inactive call. Unless noted, calls follow the shape of the dose curve; as a rule, active = well fitted curve in the direction sought with a large enough effect; inconclusive = small, poorly fitted or top-dose-only effect, or another doubt; inactive = no such curve, though single readings can be large; an effect the other way counts as inactive or inconclusive.

O=C1Cc2c(-c3ccccc3Oc3ccccc3)n[nH]c2CN1CC1CCOCC1	NIH3T3 tox inconclusive
CN(Cc1ccon1)C(=O)C1CCN(C(=O)C2CCC2)CC1	none
O=C(NC1CCNCC1)C1CCCN(c2nc(-c3ccccc3)nc3c2CCC3)C1 (centres undefined)	HEK cytotox inconclusive, NIH3T3 tox 40µM
Cc1cccc(C(=O)N2CCC(n3c(C)nn(C)c3=O)CC2)c1	none (no result: hNpr1 antagonist, Luciferase inh)
Cc1nn(-c2ccccc2)c2c1C(C1CC1)N(C1CCN(C(=O)Cc3ccc(F)cc3)C1)C2=O (centres undefined)	HEK cytotox 35.5µM, NIH3T3 tox inconclusive (no result: hNpr1 antagonist, GPT2 inhibitor, Luciferase inh)
COc1cccc([S+](=O)([O-])N2CCCC3(C2)C(=NC2CCCC2)NC(=O)N3c2cc(F)cc(F)c2)c1 (centres undefined)	HEK cytotox inconclusive, NIH3T3 tox inconclusive
O=C(NCCc1ccncc1)c1coc(COc2ccc(F)cc2Cl)n1	HEK cytotox 32µM, NIH3T3 tox inconclusive
Cc1ccc(Nc2ccnc(N3CCCC(C(=O)NCc4ccccc4F)C3)n2)cc1 (centres undefined)	HEK cytotox 10µM, NIH3T3 tox 14µM (no result: hNpr1 antagonist, Luciferase inh)
O=C(NCC1Cn2cccc2C(=O)N1Cc1cccnc1)c1n[nH]c(=O)c2ccccc12 (centres undefined)	NIH3T3 tox 40µM
Cc1cccc(CN2CCc3ncc(C(=O)NCCC(C)C)n3CC2)c1	HEK cytotox 39.8µM, NIH3T3 tox inconclusive
COc1cccc(CNC(=O)c2ccc(-c3ccc(N4CCSCC4)nc3)cc2)c1	hNpr1 antagonist inconclusive, HEK cytotox inconclusive, Luciferase inh inconclusive
O=[S+]([O-])(NC1CCCN(Cc2ccc(-c3cncnc3)cc2)C1)c1ccccc1 (centres undefined)	HEK cytotox inconclusive (no result: hNpr1 antagonist, Luciferase inh)
CC1=C[C@@H](CNC(=O)CCCC(=O)O)[C@H](C(C)C)C[C@H]1Cc1nc2ccc(Cl)cc2[nH]1	none
O=C(C1CCCCN1Cc1ccc(-c2cccs2)cc1)N1CCCCC1 (centres undefined)	HEK cytotox inconclusive, NIH3T3 tox inconclusive (no result: hNpr1 antagonist, Luciferase inh)
O=C(NCc1ccccc1)c1ccccc1OC1CN(Cc2cccnc2Cl)C1	HEK cytotox 44.7µM, NIH3T3 tox inconclusive (no result: hNpr1 antagonist, Luciferase inh)
CCC(CC)C(=O)NC[C@@H]1C=C(C)[C@H](Cc2nc3ccc(OC)cc3[nH]2)C[C@H]1C(C)C	HEK cytotox 44.7µM, NIH3T3 tox inconclusive
Cc1cccc(NC(=O)Cn2c(=O)n(-c3ccccc3)c(=O)c3c2cc(C)n3C)c1	none
Cc1cc(C)cc(-c2ccc(CN3CCCC(NC(=O)c4ccccn4)C3)cc2)c1 (centres undefined)	HEK cytotox inconclusive, NIH3T3 tox 14.1µM (no result: hNpr1 antagonist, Luciferase inh)
CC(C)c1ccc(S(=O)(=O)N2CC(c3nc(-c4ccncc4)no3)C2)cc1	hNpr1 antagonist inconclusive, GPT2 inhibitor inconclusive, HEK cytotox inconclusive
CC1(C(=O)NC2CCOCC2)CCc2cnc(Nc3ccccc3)nc21 (centres undefined)	HEK cytotox 100µM, NIH3T3 tox inconclusive
Cc1nn(-c2ccccc2)c2c1C(C(C)C)N(C1CN(C(=O)C(C)(C)C)C1)C2=O (centres undefined)	none (no result: hNpr1 antagonist, GPT2 inhibitor, Luciferase inh)
CC(=O)NC1(C)CCN(Cc2cccc(-c3cccc(Cl)c3)c2)C1 (centres undefined)	HEK cytotox 79µM, Luciferase inh inconclusive, NIH3T3 tox inconclusive
COc1ccccc1-c1cc(C(=O)NCCc2ccc(F)cc2)nn2cccc12	HEK cytotox 35µM, NIH3T3 tox inconclusive (no result: hNpr1 antagonist, Luciferase inh)
Cc1ccc(C(=O)NCCn2cccc2-c2nc(-c3ccc4c(c3)OCO4)no2)cc1C	HEK cytotox inconclusive, Luciferase inh 11µM, NIH3T3 tox inconclusive
COCC(=O)N1CC(N2C(=O)c3c(c(C)nn3-c3ccccc3)C2C2CC2)C1 (centres undefined)	NIH3T3 tox 112µM (no result: hNpr1 antagonist, GPT2 inhibitor, Luciferase inh)
Cc1c(Cl)cccc1NC(=O)C[C@H]1NC(=O)c2ccccc2NC1=O	HEK cytotox 45µM, NIH3T3 tox inconclusive
COc1ccc(F)cc1-c1ccc(CN2CCC(NC(=O)c3ccc(C(F)(F)F)cc3)C2)cc1 (centres undefined)	HEK cytotox 20µM, NIH3T3 tox inconclusive (no result: hNpr1 antagonist, GPT2 inhibitor, Luciferase inh)
COc1ccc(NC(=O)N2C[C@@H]3C[C@H](C2)c2ccc(NS(=O)(=O)c4ccc(OC)cc4)c(=O)n2C3)cc1	none
Cc1cc(C)n(CC(=O)N2CCCC(C)(Cc3ccc4c(c3)OCO4)C2)c(=O)n1 (centres undefined)	none
CN1CC2(CCCN(CC3CC3)C2)c2cc(C(=O)NCCc3ccccc3)ccc21 (centres undefined)	HEK cytotox inconclusive, NIH3T3 tox 79.4µM
COCc1nc(-c2ccc(OC3CCN(C(=O)c4sc(C)nc4C)C3)cc2)no1 (centres undefined)	HEK cytotox inconclusive
COc1ccc(NC(=O)c2ccc(-c3ncc4cnc(C5=CCOCC5)cn34)cc2)cn1	HEK cytotox inconclusive, NIH3T3 tox 31.6µM
COCCN1CCC(C(=O)Nc2ccc(Oc3ccccc3F)cc2)CC1	HEK cytotox 50.1µM, NIH3T3 tox inconclusive
O=C1COc2ccc(OCc3cncs3)nc2CN1Cc1ccc(F)cc1	GPT2 inhibitor inconclusive, HEK cytotox 112µM, NIH3T3 tox inconclusive
COCC1CN(C2CCC2)CC12CCN(Cc1cccc(OC)c1OC)CC2 (centres undefined)	HEK cytotox 44.7µM, NIH3T3 tox inconclusive
COc1cc(-c2onc(C)c2C(=O)N(C)Cc2ccccc2)cc(OC)c1OC	HEK cytotox inconclusive, NIH3T3 tox inconclusive
O=C(NCc1cccc(F)c1)C1CCCCN1Cc1ccc(-c2cccs2)cc1 (centres undefined)	HEK cytotox 20µM, NIH3T3 tox 28.2µM (no result: hNpr1 antagonist, Luciferase inh)
Cn1nc(C2CC2)cc1NC(=O)C1CC1	none (no result: hNpr1 antagonist, Luciferase inh)
Cc1ccc(C2Cn3cnc(C(=O)N4CCC(C(=O)NCc5ccccc5)CC4)c3CO2)cc1 (centres undefined)	HEK cytotox inconclusive, Luciferase inh 40µM
O=C(c1ccc(F)cc1)N1CCCC(C(=O)N2CCC(N3CCOC3=O)CC2)C1 (centres undefined)	none (no result: hNpr1 antagonist, Luciferase inh)
COc1ccccc1-c1cccc(CN2CCCC(C(=O)NCCCc3ccccc3)C2)c1 (centres undefined)	HEK cytotox inconclusive, NIH3T3 tox 35.5µM (no result: hNpr1 antagonist, Luciferase inh)
CN(C)c1nccnc1OC1CCN(C(=O)C2CCOCC2)C1 (centres undefined)	none
COc1ncccc1-c1cnc2[nH]cc(CC(N)=O)c2c1	NIH3T3 tox inconclusive
Cn1cnc(C(=O)NCC(=O)N2CCCCCNC(=O)CC2c2ccccc2)c1 (centres undefined)	none
CNC(=O)CCn1ncc2cc(OCc3ccccc3-c3ccccc3Cl)ccc21	HEK cytotox inconclusive, NIH3T3 tox inconclusive
COCC1CN(S(=O)(=O)c2ccc(F)c(C)c2)CC12CCNCC2 (centres undefined)	none

Assay outcomes (PubChem)
